Results from PubChem BioAssay (EPA / NIEHS).
Records with an inconclusive call do not appear. Calls of active or inactive are those of the source. Rule for the calls, unless noted: active = hit-call score of the fitted dose curve at least 0.9, where 1 is the maximum; inactive = score below 0.9.

What was measured:
[1] = CCTE_Mundy_HCI_Cortical_NOG_NeuriteCount: CCTE's Neurite Outgrowth Assay in rat cortical cells for Neurite Count, Mundy Lab (AID 2284212);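 note: cells fixed about two days after chemical exposure began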
Procedure, shortened: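 Rat cortical primary cells; compound added 2 h post-plating, 1/10 dilution of working solution. Anti-betaIII-tubulin/AF488 ICC; ArrayScan neurite count vs DMSO.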

[2] = CCTE_Mundy_HCI_Cortical_NOG_NeuriteLength: CCTE's Neurite Outgrowth Assay in rat cortical cells for Neurite Length, Mundy Lab (AID 2284213)
Procedure, shortened: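 First, rat primary cortical cells were plated and, 2 h later, given test chemical as a 1/10 dilution. Finally, βIII-tubulin immunostaining enabled automated imaging of neurite length.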

[3] = CCTE_Mundy_HCI_Cortical_Synap_Neur_Matur_NeuriteLength: CCTE's Synaptogenesis and Neurite Maturation Assay in rat cortical cells for Neurite Length, Mundy Lab (AID 2284214)
Procedure, shortened: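 DMSO-normalised neurite length, from high-content imaging of anti-MAP2-stained rat cortical cells fixed at DIV 12. Glia were suppressed with AraC (DIV 5) before chemical exposure from DIV 7.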

[4] = CCTE_Mundy_HCI_Cortical_Synap_Neur_Matur_SynapseCount: CCTE's Synaptogenesis and Neurite Maturation Assay in rat cortical cells for Synapse Count, Mundy Lab (AID 2284218)
Procedure, shortened: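 Endpoint: synapses/neuron by HCI (synaptophysin puncta on MAP2-labelled neurites, Hoechst nuclei). Rat primary cortical cells, AraC DIV 5, dosed DIV 7, fixed DIV 12; DMSO negative control.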

[5] = CCTE_Mundy_HCI_Cortical_Synap_Neur_Matur_NeuriteCount: CCTE's Synaptogenesis and Neurite Maturation Assay in rat cortical cells for Neurite Count, Mundy Lab (AID 2284222);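 note: exposure from day 7 to day 12 in vitro with readout at day 12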
Procedure, shortened: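 In this multiplexed morphology readout, rat primary cortical neurons are fixed at DIV 12 following dosing at DIV 7 and stained for MAP2, synaptophysin and nuclei. High-content image analysis yields neurite count.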

[6] = CCTE_Mundy_HCI_Cortical_Synap_Neur_Matur_CellBodySpotCount: CCTE's Synaptogenesis and Neurite Maturation Assay in rat cortical cells for Cell Body Spot Count, Mundy Lab (AID 2284223)
Procedure, shortened: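 Rat cortical neurons; AraC @ DIV 5; dose + media change DIV 7; fix DIV 12; anti-MAP2/anti-synaptophysin IF, Hoechst; HCI count of soma synaptophysin puncta/neuron; DMSO = negative control.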

[7] = CCTE_Mundy_HCI_hNP1_Pro_ResponderAvgInten: CCTE's Proliferation Assay in human neuroprogenitor cells, Mundy Lab (AID 2284224; active = hit-call score of the fitted dose curve at least 0.9, where 1 is the maximum;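 note: human neural progenitor cells hNP1 derived from WA09 embryonic stem cells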)
Procedure, shortened: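 Proliferation was scored as BrdU labelling intensity in human neural progenitors derived from WA09 embryonic cells, measured 26.25 hours after chemical dosing. Activity was fitted relative to DMSO.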

[8] = UKN2_HCS_IMR90_cell_viability: Viability Assessment in the University of Konstanz (UKN) Leist Lab Neural Crest Cell Migration Assay in human induced IMR90 Pluripotent Stem Cells (UKN2) (AID 2284233);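 note: cells exposed to compound for 24 h after a 24 h migration phase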
Procedure, shortened: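 After calcein-AM/Hoechst staining, viability is quantified by high-content fluorescence imaging, relative to DMSO, in iPSC (IMR90)-derived neural crest cells. Exposure lasts 24 h, starting after a 24 h migration period on PLO/laminin/fibronectin coating.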

[9] = CCTE_Mundy_HCI_Cortical_NOG_BPCount: CCTE's Neurite Outgrowth Assay in rat cortical cells for Branch Point Count, Mundy Lab (AID 2284237)
Procedure, shortened: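 Measured 50.33 h after dosing, this morphology endpoint uses rat primary cortical cultures labelled for betaIII-tubulin. Branch points are quantified by high-content imaging, with DMSO as negative control and baseline.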

[10] = CCTE_Mundy_HCI_hNP1_Casp3_7: CCTE's Caspase-Glo 3/7 Assay in human neuroprogenitor cells for Apoptosis, Mundy Lab (AID 2284240)
Procedure, shortened: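 Apoptosis is scored by activated caspase-3/7 luminescence in WA09-derived neural progenitor cells, measured 26.5 h after chemical dosing. Values represent gain of signal relative to DMSO vehicle.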

[11] = IUF_NPC2a_radial_glia_migration_120hr: Leibniz Research Institute for Environmental Medicine (IUF) 120-hour Neural Progenitor Cell Migration Assay for Radial Glia Migration (NPC2a) (AID 2284298)
Procedure, shortened: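 Readout: distance in um from sphere core edge to migration-area edge, derived from Hoechst nuclei density with a threshold-defined polynomial boundary. Spheres: hNPC, GW 16-19, 0.3 mm, on PDL/laminin; exposure 5 days; DMSO is baseline.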

[12] = IUF_NPC2a_radial_glia_migration_72hr: Leibniz Research Institute for Environmental Medicine (IUF) 72-hour Neural Progenitor Cell Migration Assay for Radial Glia Migration (NPC2a) (AID 2284299)
Procedure, shortened: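 Spheres of human primary neural progenitors migrate on poly-D-lysine/laminin under compound exposure at 37C, 5% CO2. The 72 h radial glia migration distance comes from brightfield images, measured manually.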

[13] = IUF_NPC3_neuronal_differentiation_120hr: Leibniz Research Institute for Environmental Medicine (IUF) 120-hour Neuronal Differentiation Assay (NPC3) (AID 2284301)
Procedure, shortened: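 Value is percent TUBB3-positive neurons among Hoechst-stained nuclei in the migration area, scored by trained CNN after 120 h differentiation. Primary hNPC spheres on poly-D-lysine/laminin, N2 medium, continuous dosing from day 0, half-refeed day 3; DMSO reference.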

[14] = IUF_NPC4_neurite_length_120hr: Leibniz Research Institute for Environmental Medicine (IUF) 120-hour Neuronal Morphology Assay for Neurite Length (NPC4) (AID 2284302)
Procedure, shortened: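 Neurite length, the mean in um across TUBB3-stained neurons, is derived by skeletonization of high-content images after 120 h differentiation. Compound exposure, 7 concentrations plus solvent control, ran from plating of hNPC spheres on poly-D-lysine/laminin, with medium half-replaced on day 3.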

[15] = IUF_NPC5_oligodendrocyte_differentiation_120hr: Leibniz Research Institute for Environmental Medicine (IUF) 120-hour Oligodendrocyte Differentiation Assay (NPC5) (AID 2284304; active = hit-call score of the fitted dose curve at least 0.9, where 1 is the maximum;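 note: primary human fetal neural progenitor spheres plated to migrate and differentiate; share of O4-positive cells among Hoechst nuclei found by CNN image analysis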)
Procedure, shortened: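 Oligodendrocyte differentiation was scored after 120 h as the O4-positive share of Hoechst-stained nuclei across the neurosphere migration area, using a trained convolutional neural network on high-content fluorescence images. Human fetal neural progenitor spheres were dosed from day 0, normalised to DMSO.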

[16] = IUF_NPC4_neurite_area_120hr: Leibniz Research Institute for Environmental Medicine (IUF) 120-hour Neuronal Morphology Assay for Neurite Area (NPC4) (AID 2284305; active = hit-call score of the fitted dose curve at least 0.9, where 1 is the maximum)
Procedure, shortened: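 Neurite area (pixels, nuclei excluded) of TUBB3-positive neurons from hNPC spheres differentiating 5 days under continuous exposure at 37 C, 5% CO2. High-content imaging; loss of signal versus DMSO control across 7 concentrations.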

[17] = IUF_NPC2-5_cytotoxicity_120hr: Cytotoxicity Assessment at 120 hours in the Leibniz Research Institute for Environmental Medicine (IUF) Neural Progenitor Cell Migration and Differentiation Assay (NPC2-5) (AID 2284307; active = hit-call score of the fitted dose curve at least 0.9, where 1 is the maximum)
Procedure, shortened: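 Sphere plating starts differentiation and exposure together at day 0. Compound solution is half-replaced on day 3. At 120 h, medium supernatant is taken for an LDH membrane-integrity read based on resazurin reduction to resorufin fluorescence.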

[18] = IUF_NPC2-5_cell_number_120hr: Cell Number Assessment at 120 hours in the Leibniz Research Institute for Environmental Medicine (IUF) Neural Progenitor Cell Migration and Differentiation Assay (NPC2-5) (AID 2284308);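 note: count of Hoechst-stained nuclei in migration zone around plated human neural progenitor spheres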
Procedure, shortened: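 hNPC spheres, one per well, PDL/laminin, N2 medium, 37C, 5% CO2. Dosing day 0 → half-medium change with fresh compound day 3 → fix 120 h. Readout: Hoechst+ nuclei count, migration area; 7 concentrations plus solvent control.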

[19] = IUF_NPC2-5_viability_120hr: Viability Assessment at 120 hours in the Leibniz Research Institute for Environmental Medicine (IUF) Neural Progenitor Cell Migration and Differentiation Assay (NPC2-5) (AID 2284312)
Procedure, shortened: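 Alamar blue resorufin fluorescence read after 5 days of differentiation, with compound present from day 0 and replenished at day 3. Primary hNPC spheres on laminin-coated plates, 37C; seven concentrations plus solvent control, fitted against DMSO.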

[20] = IUF_NPC1_cytotoxicity_72hr: Cytotoxicity Assessment at 72 hours in the Leibniz Research Institute for Environmental Medicine (IUF) Neural Progenitor Cell Proliferation Assay (NPC1) (AID 2284332; active = hit-call score of the fitted dose curve at least 0.9, where 1 is the maximum;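 note: rising LDH signal means more cytotoxicity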)
Procedure, shortened: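 Readout is fluorescence from LDH-dependent resazurin conversion, sampled from culture medium after compound contact lasting 72 h. Each well holds one 0.25-0.35 mm human progenitor sphere kept at 37C, 5% CO2 with EGF and FGF.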

[21] = CCTE_Mundy_HCI_iCellGluta_NOG_NeuronCount: CCTE's Neurite Outgrowth Assay in iCellGluta cells for Neuron Count, Mundy Lab (AID 2284340; active = hit-call score of the fitted dose curve at least 0.9, where 1 is the maximum;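 note: cells fixed about 48 h after compound addition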)
Procedure, shortened: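 Neuron count read by automated high-content imaging of Hoechst 33342 and betaIII-tubulin/Alexa Fluor-488 labelling in human iPSC glutamatergic neurons. Activity fitted relative to DMSO.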

[22] = CCTE_Mundy_HCI_iCellGluta_NOG_NeuriteCount: CCTE's Neurite Outgrowth Assay in iCellGluta cells for Neurite Count, Mundy Lab (AID 2284342; active = hit-call score of the fitted dose curve at least 0.9, where 1 is the maximum;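 note: chemical exposure about 48 hours starting 2 hours after plating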)

Measured: outcome

CCOP(=S)(OCC)SCS(=O)C(C)(C)C (configuration not stated)
inactive: all assays above
